Hits are enriched below; roughly 2.6% of the tested compounds scored in any of these assays.
eIF4H inh: inhibitors of RNA binding by human eIF4H. actives 0.94% (n = 290,000). Q15056. eIF4H fluorescence polarization binding assay. inhibition, % at 35 µM;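 also: calls also rest on retests at 20 µM and on dose response follow-up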
APOBEC3G inh: inhibitors of human APOBEC3G DNA deaminase. Q9HC16. recombinant A3G, ssDNA deamination FAM/TAMRA fluorescence. inhibition, % at 20 µM. actives 0.28% (n = 330,000);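 active = inhibition of at least 40% at 20 µM, with no more than 30% in the related APOBEC3A deaminase screen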;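 also: plate controls were DMSO wells with A3G for no effect and wells lacking A3G enzyme for full effect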
Target sequence (Q9HC16 whole entry, looked up): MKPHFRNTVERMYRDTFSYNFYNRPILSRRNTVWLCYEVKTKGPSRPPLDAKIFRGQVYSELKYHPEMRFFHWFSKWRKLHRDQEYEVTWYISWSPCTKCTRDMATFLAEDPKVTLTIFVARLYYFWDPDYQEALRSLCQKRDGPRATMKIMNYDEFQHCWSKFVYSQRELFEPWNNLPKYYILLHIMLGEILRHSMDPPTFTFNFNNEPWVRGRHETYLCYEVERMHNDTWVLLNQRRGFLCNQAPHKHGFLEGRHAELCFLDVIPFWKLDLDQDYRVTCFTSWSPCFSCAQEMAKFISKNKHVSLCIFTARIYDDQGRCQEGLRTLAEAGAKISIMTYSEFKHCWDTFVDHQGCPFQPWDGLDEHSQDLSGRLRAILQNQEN
PABP polyA inh: PABP-poly(A) binding inhibition. P11940. PABP-poly(A) RNA binding, fluorescence polarization. actives 1% (n = 290,000). calls only at 35 µM;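 also: calls also rest on retests at 20 µM and on dose response follow-up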
APOBEC3A inh: inhibitors of human APOBEC3A DNA deaminase; inhibition, % at 20 µM; AID 493011; P31941; actives 0.41% (n = 330,000); recombinant A3A, FAM/TAMRA ssDNA deamination fluorescence;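 active = at least 40% inhibition at 20 µM here, with at most 30% in a related deaminase screen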;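 also: plate controls were A3A with DMSO for no effect and wells lacking A3A enzyme for full effect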
Target sequence (P31941 whole entry, looked up): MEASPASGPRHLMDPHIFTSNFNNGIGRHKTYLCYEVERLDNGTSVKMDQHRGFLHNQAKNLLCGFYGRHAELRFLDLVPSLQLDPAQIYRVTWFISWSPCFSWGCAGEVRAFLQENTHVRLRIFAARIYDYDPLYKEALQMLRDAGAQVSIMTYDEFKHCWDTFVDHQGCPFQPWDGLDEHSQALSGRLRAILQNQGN
PHOSPHO1 inh: PHOSPHO1 (human) inhibition; Q8TCT1; actives 1.1% (n = 290,000); recombinant PHOSPHO1, absorbance phosphatase assay; inhibition, % at 13.3 µM; in the data active = inhibition above about 60%
PABP1 MLLE inh: inhibitors of microRNA-mediated deadenylation, human PABP1 MLLE binding; inhibition, % at 20 µM; P11940; GST-MLLE / FITC-PAM2 fluorescence polarization; actives 0.36% (n = 360,000); AID 588489; in the data active = inhibition above about 35%, passing the limit was not always enough;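 also: plate controls were DMSO wells with GST-MLLE for no effect and wells lacking GST-MLLE protein for full effect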
Active calls of the source: *; i = inactive; / = no result given; + = active, no number. Unless noted, no rule for the calls is given here.

SMILES	eIF4H inh	APOBEC3G inh	PABP polyA inh	APOBEC3A inh	PHOSPHO1 inh	PABP1 MLLE inh
O=C1NC(=S)N/C1=C\c1ccccc1OCc1ccc(C(=O)O)cc1	-3	-5	i	-11	32	9
Cc1ccc(NC(=O)CSc2nnc3c(n2)[nH]c2ccccc23)cc1	-1	-13	i	-4	35	-9
CCCC(=O)N1CC2(CCC)CN(C(=O)CCC)CC(CCC)(C1)C2=O	0	-5	i	1	25	10
Cc1ccc(S(=O)(=O)N2CCCCC2)cc1NC(=O)C1CC1	/	-7	/	0	/	2
CCOC(=O)C1=C(C)N=c2s/c(=C/c3ccc(OCC(=O)O)c(OC)c3)c(=O)n2C1c1ccc(Cl)cc1 (stereo unspecified)	/	-3	/	0	/	-168
O=C(NC(=S)Nc1cccnc1)c1cc2ccccc2o1	34	0	i	-1	-18	41*
CSc1ccc(S(=O)(=O)NC2CC3CCC2C3)cc1 (stereo unspecified)	-12	-6	i	-4	20	-12
COC(=O)Cn1ncn2c(cc3oc(C)cc32)c1=O	-7	3	i	0	66*	-2
N=c1c(C(=O)NCc2ccco2)cc2c(=O)n3ccccc3nc2n1CC1CCCO1 (stereo unspecified)	/	5	/	7	/	47*
CC(C)(C)c1ccc(/C([O-])=C(/C(=S)NCc2ccco2)[n+]2ccccc2)cc1	32*	9	+	7	84*	/
O=c1[nH]c(/C=C\c2ccccc2F)nc(O)c1[N+](=O)[O-]	-6	-5	i	-4	18	14
N#CC1c2ccccc2-c2ccccc2N1C(=O)c1ccccc1 (stereo unspecified)	/	/	/	/	/	11
CSc1nnc(CCNS(=O)(=O)c2ccccc2Br)n1C	-1	0	i	-2	10	0
CCOCCCNC(=S)Nc1ccc(S(N)(=O)=O)cc1	1	7	i	0	88*	11
Oc1cc(CNC2CCCCC2)c(O)cc1CNC1CCCCC1	/	/	/	/	/	53*
COc1cccc(C(C)(O)c2nc(-c3cnn(C)c3)cs2)c1 (stereo unspecified)	/	/	/	/	/	2
O=C(Nc1nccs1)c1cc(-c2ccco2)nc2ccccc12	58	/	+	/	-7	-4
O=C1c2ccccc2C(=O)c2c(/C=C/N3CCCCC3)ccnc21	/	/	/	/	/	43*
O=Cc1cn[nH]c1-c1cccc([N+](=O)[O-])c1	-1	-14	i	-4	-1	-5
Cc1ccc2nc(NCc3ccco3)c(C=NCc3ccco3)c(=O)n2c1	68*	10	+	9	17	0
COc1ccc(NC(=O)CSc2nc(N)c(C(=O)Nc3ccc(N(C)C)cc3)s2)cc1	-4	-10	i	-8	66*	24
O=C1NC(=S)N/C1=C/c1ccc2c(c1)OCO2	56	-6	+	-3	25	-24
COc1ccc(NS(=O)(=O)c2ccc(N3CCCC3)c(NC(=S)Nc3cccc(S(=O)(=O)N(C)C)c3)c2)cc1	-4	22	i	0	64*	/
CCc1nnc(NC(=O)CSc2sc3c(O)cc(=O)[nH]c3c2C#N)s1	90*	54	+	67	-19	-27
CC1(OC(=O)CCc2ccccc2)C(=O)C=C2C=C3CCCN3C=C2C1=O (stereo unspecified)	83*	27	+	40	26	3
SMILES	eIF4H inh	APOBEC3G inh	PABP polyA inh	APOBEC3A inh	PHOSPHO1 inh	PABP1 MLLE inh
N=c1c2c(n(Cc3ccc(Br)cc3)c3c1CCC3)CCCC2	-4	-8	i	0	-7	-2
CC(=O)c1c(C)[nH]c(C(=O)NCc2ccc(Cl)cc2)c1C	/	/	/	/	/	1
CC(C)=CCc1c(O)cc2oc3c(CC=C(C)C)c(O)c(O)c(CC=C(C)C)c3c(=O)c2c1O	58*	-3	i	-1	31	-47
Cc1cc(C(N)=O)c2ccccc2n1	-2	-5	i	-2	-18	4
CN(C(=O)c1ccccc1Cl)c1ccccc1C(=O)NCc1ccccc1	-2	-2	i	1	61*	1
Cc1ccc(-n2c(SCc3cc(=O)n4ccsc4n3)nnc2-c2cccnc2)c(C)c1	60*	1	i	4	61*	-47
O=C(O)c1ccc2c(c1)C(=O)N(Cc1ccco1)C2=O	4	-2	i	6	8	-2
Cc1ccc(/C=c2\sc3nc(-c4cccs4)nn3c2=O)o1	79*	10	+	22	-3	-12
Cc1cc(C(=O)CSc2nnc(Nc3ccccc3F)s2)c(C)n1CC1CCCO1 (stereo unspecified)	5	/	i	/	94*	-26
COc1ccccc1Nc1nnc(SCC(=O)c2cc(C)n(CC3CCCO3)c2C)s1 (stereo unspecified)	-2	-5	i	-21	93*	-37
CN(C)CCn1c(=O)n(Cc2ccco2)c(=O)c2c3c(sc21)CCCCC3	-7	-7	i	-1	14	5
COc1ccc(-c2ncncc2-c2csc(C)n2)c(O)c1	-2	-4	i	-9	3	-4
COC(=O)[C@H](CO)NS(=O)(=O)c1ccc(C)cc1	/	1	/	0	/	1
O=C(NNC(=S)Nc1ccc(F)cc1)c1ccccc1OC(F)F	7	-6	i	-3	88*	26
Cc1sc2nc(SCC(=O)NCc3ccco3)n(C)c(=O)c2c1C	2	-2	i	-17	17	-4
Cn1c(SCC(=O)NC2CC2)nnc1-c1ccco1	2	0	i	1	-8	-2
O=C(NCc1ccccc1Cl)C1CCCN1C(=O)Nc1ccccc1 (stereo unspecified)	3	-3	i	-1	/	-4
Cc1cccc(S(=O)(=O)NC(=O)C2(C)CCN2C(=O)Cc2ccc(-c3ccccc3)cc2)c1 (stereo unspecified)	/	/	/	/	/	7
CSc1nncc(/C(C)=N/O)n1	-3	-2	i	-1	7	-5
CN1CCN(c2oc(-c3ccccc3)nc2S(=O)(=O)c2ccc(Br)cc2)CC1	-4	12	i	-1	61*	-9
CCN(CC)c1cccc(OCC(=O)N(C)CCC#N)c1	60*	-8	+	-5	6	-34
CC1CN=C(NC(=O)c2cccc([N+](=O)[O-])c2)S1 (stereo unspecified)	9	-6	i	-5	50	42*
COCCNC(=O)C1(C)CCCN(C(=O)c2ccc(OC)c(OC)c2)C1 (stereo unspecified)	/	/	/	/	/	3
OCCC1CN(Cc2nc(-c3ccccc3)cs2)CCN1Cc1ccc(F)cc1 (stereo unspecified)	8	2	i	-5	-19	-2
CC1(C)Oc2ccc3ccc(=O)oc3c2/C(=C/Nc2ccccc2)C1=O	2	1	i	4	4	0
CCC(C)[C@H]1COCCS(=O)(=O)N1Cc1ccccc1 (stereo partly specified)	-6	-9	i	-3	4	3

Assay outcomes from PubChem BioAssay.
